Experimental findings from PubChem BioAssay (EPA / NIEHS) are described below.

Each structure is given as a SMILES string. Several values for one entry are separate records, joined by “and”; a condition that tells them apart may be missing. Equal entries are not always repeated. Records with an inconclusive call do not appear. Activity calls are given as the source filed them. The calls were made as follows, unless noted: active = hit-call score of the fitted dose curve at least 0.9, where 1 is the maximum; inconclusive = response in the unintended direction; inactive = score below 0.9.

The subject of one assay is rat CYP3A1, gene 25642. As to the kind of experiment: NVS_ADME_rCYP3A1: NovaScreen (NVS) CYP450-related Enzyme Activity (ADME) Assay for rat CYP3A1 (AID 2283126). The essentials: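 Cell-free recombinant CYP assay with fluorescent substrate, read 0.5 h after dosing. Screened at 10 uM in duplicate, hits at up to 20 uM in concentration-response; loss of signal versus acetonitrile baseline.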

Assay [1] addresses rat CYP2C12, Cyp2c12 (gene 25011) (UniProt P11510). As to the kind of experiment: NVS_ADME_rCYP2C12: NovaScreen (NVS) CYP450-related Enzyme Activity (ADME) Assay for rat CYP2C12 (AID 2283119). The essentials:
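Cell-free recombinant rat CYP2C12 activity read by fluorescence 0.5 h after dosing; loss of signal versus acetonitrile control. Primary screen in duplicate at 10 uM; actives then run in concentration-response format.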

Assay [2] concerns the target rat CYP2D1, Cyp2d1 (gene 266684) (UniProt P10633). As to the kind of experiment: NVS_ADME_rCYP2D1: NovaScreen (NVS) CYP450-related Enzyme Activity (ADME) Assay for rat CYP2D1 (AID 2283122). The essentials:
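Cell-free fluorescence enzyme-activity assay on extracted rat CYP2D1 protein, read 0.75 h after dosing. Primary screen in duplicate at 10 uM; qualifying chemicals then run in concentration-response to 20 uM max, loss-of-signal versus acetonitrile baseline.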

In assay [3] the target is rat CYP2A2, Cyp2a2 (gene 24895) (UniProt P15149). As to the kind of experiment: NVS_ADME_rCYP2A2: NovaScreen (NVS) CYP450-related Enzyme Activity (ADME) Assay for rat CYP2A2 (AID 2283116). The essentials:
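Cell-free recombinant rat CYP2A2 activity with fluorogenic substrate, fluorescence read 0.2 h after dosing. Chemicals screened at 10 uM in duplicate, hits then run in concentration-response up to 20 uM; signal loss versus acetonitrile baseline.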

The target of assay [4] is rat CYP2C11, Cyp2c11 (gene 29277) (UniProt P08683). As to the kind of experiment: NVS_ADME_rCYP2C11: NovaScreen (NVS) CYP450-related Enzyme Activity (ADME) Assay for rat CYP2C11 (AID 2283118). The essentials:
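Cell-free recombinant rat enzyme with fluorescent substrate; readout 0.33 h after dosing, loss of signal versus acetonitrile control. Initial duplicate single-point at 10 uM; actives rerun in concentration series.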

Assay [5] addresses rat CYP2D2, Cyp2d26 (gene 25053) (UniProt P10634). As to the kind of experiment: NVS_ADME_rCYP2D2: NovaScreen (NVS) CYP450-related Enzyme Activity (ADME) Assay for rat CYP2D2 (AID 2283124). The essentials:
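Recombinant rat CYP2D2 in a cell-free fluorogenic activity assay, fluorescence read 0.75 h after dosing. Primary screen in duplicate at 10 uM; actives re-run singly in concentration-response to 20 uM, relative to acetonitrile.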

Another assay concerns rat CYP2C6, gene 293989. As to the kind of experiment: NVS_ADME_rCYP2C6: NovaScreen (NVS) CYP450-related Enzyme Activity (ADME) Assay for rat CYP2C6 (AID 2283120). The essentials: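 Cell-free recombinant rat CYP2C6 with fluorogenic substrate, read by fluorescence 1 h after dosing; acetonitrile as negative control. Primary screen at 10 uM in duplicate, actives then in concentration-response up to 20 uM.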

Assay [6] concerns the target rat CYP2C13, Cyp2c13 (gene 171521) (UniProt P20814). As to the kind of experiment: NVS_ADME_rCYP2C13: NovaScreen (NVS) CYP450-related Enzyme Activity (ADME) Assay for rat CYP2C13 (AID 2283121). The essentials: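 Recombinant rat CYP2C13 with fluorogenic substrate, 0.75 h cell-free incubation; primary screen in duplicate at 10 uM, actives followed in concentration series. Fluorescence loss relative to acetonitrile control indicates inhibition.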

In assay [7] the target is rat CYP2A1, Cyp2a1 (gene 24894) (UniProt P11711). As to the kind of experiment: NVS_ADME_rCYP2A1: NovaScreen (NVS) CYP450-related Enzyme Activity (ADME) Assay for rat CYP2A1 (AID 2283114; active = hit-call score of the fitted dose curve at least 0.9, where 1 is the maximum; inactive = score below 0.9). The essentials: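 Recombinant rat CYP2A1, cell-free, fluorogenic substrate turnover read by fluorescence intensity 0.75 h after dosing. Primary screen at 10 uM in duplicate; actives rerun as concentration-response up to 20 uM; loss of signal versus acetonitrile control.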

Assay [8] has as its target rat CYP1A2, Cyp1a2 (gene 24297) (UniProt P04799). As to the kind of experiment: NVS_ADME_rCYP1A2: NovaScreen (NVS) CYP450-related Enzyme Activity (ADME) Assay for rat CYP1A2 (AID 2283115). The essentials: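 Cell-free recombinant rat enzyme with fluorogenic substrate, read by fluorescence intensity 1 hour after dosing. Loss of signal versus acetonitrile negative control; primary screen at 10 uM in duplicate, actives followed in concentration series.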

rat CYP2D2, Cyp2d26 (gene 25053), sequence (P10634 whole entry, looked up): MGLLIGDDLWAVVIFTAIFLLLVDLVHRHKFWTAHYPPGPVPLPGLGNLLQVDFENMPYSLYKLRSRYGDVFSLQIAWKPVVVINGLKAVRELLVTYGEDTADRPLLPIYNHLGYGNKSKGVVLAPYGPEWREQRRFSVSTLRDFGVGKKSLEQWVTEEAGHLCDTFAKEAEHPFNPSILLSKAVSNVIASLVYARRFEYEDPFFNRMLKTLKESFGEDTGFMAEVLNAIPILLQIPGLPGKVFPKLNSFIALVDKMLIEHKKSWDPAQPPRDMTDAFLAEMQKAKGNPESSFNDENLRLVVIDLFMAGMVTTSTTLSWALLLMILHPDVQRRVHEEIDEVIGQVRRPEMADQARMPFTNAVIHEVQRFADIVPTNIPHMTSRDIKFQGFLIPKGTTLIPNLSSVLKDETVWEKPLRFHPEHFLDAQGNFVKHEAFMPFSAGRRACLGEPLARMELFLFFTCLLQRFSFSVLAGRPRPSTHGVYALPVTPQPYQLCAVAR
rat CYP2A1, Cyp2a1 (gene 24894), sequence (P11711 whole entry, looked up): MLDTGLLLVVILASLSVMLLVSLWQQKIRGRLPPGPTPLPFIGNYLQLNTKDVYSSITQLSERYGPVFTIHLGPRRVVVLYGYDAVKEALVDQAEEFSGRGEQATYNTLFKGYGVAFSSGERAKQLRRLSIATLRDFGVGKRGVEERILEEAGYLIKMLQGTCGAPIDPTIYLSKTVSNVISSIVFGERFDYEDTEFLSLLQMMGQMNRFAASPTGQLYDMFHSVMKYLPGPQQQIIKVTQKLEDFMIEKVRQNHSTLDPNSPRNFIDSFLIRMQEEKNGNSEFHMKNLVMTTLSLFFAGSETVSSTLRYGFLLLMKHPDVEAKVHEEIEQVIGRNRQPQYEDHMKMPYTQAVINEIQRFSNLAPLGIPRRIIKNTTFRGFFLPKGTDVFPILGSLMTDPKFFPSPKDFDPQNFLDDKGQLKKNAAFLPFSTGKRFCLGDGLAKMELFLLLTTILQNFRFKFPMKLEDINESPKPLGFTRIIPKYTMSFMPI
rat CYP2A2, Cyp2a2 (gene 24895), sequence (P15149 whole entry, looked up): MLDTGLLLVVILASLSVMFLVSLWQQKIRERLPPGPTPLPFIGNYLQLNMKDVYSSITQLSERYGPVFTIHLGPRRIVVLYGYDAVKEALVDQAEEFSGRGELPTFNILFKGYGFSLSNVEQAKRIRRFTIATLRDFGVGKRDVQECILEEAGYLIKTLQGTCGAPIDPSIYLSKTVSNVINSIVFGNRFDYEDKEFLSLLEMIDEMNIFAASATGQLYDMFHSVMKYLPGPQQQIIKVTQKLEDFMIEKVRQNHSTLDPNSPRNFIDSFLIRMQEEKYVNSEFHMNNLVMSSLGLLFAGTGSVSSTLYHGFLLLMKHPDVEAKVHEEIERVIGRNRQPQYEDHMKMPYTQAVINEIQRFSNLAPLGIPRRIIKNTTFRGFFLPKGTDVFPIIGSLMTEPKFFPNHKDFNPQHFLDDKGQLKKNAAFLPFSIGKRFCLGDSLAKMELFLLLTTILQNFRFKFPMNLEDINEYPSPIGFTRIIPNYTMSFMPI
rat CYP2C11, Cyp2c11 (gene 29277), sequence (P08683 whole entry, looked up): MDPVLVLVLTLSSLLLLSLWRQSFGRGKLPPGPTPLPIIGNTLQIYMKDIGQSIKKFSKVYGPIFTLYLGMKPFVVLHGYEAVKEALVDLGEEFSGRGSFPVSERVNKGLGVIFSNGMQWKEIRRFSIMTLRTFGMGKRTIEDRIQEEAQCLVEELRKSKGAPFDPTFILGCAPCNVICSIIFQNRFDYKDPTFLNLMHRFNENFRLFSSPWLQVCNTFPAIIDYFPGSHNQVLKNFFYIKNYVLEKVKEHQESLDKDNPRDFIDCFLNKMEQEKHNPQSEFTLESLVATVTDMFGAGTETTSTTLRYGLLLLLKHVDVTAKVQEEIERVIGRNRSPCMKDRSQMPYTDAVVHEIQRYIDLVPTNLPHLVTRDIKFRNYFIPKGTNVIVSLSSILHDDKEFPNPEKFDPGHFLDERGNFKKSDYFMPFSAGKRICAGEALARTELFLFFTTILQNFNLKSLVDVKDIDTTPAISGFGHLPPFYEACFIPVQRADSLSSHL
rat CYP2D1, Cyp2d1 (gene 266684), sequence (P10633 whole entry, looked up): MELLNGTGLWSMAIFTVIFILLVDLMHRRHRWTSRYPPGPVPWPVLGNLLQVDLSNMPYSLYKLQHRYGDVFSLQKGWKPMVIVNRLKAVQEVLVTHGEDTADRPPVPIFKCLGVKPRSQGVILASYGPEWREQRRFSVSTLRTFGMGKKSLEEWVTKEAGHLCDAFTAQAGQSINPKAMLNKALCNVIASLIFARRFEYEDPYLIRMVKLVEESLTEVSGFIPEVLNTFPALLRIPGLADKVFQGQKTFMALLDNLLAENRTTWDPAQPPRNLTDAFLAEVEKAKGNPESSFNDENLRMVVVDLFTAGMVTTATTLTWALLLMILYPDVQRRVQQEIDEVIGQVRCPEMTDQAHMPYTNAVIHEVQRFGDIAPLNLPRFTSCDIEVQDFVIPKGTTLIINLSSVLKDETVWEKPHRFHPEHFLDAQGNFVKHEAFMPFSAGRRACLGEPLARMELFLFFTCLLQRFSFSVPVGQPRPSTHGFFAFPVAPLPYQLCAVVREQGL
rat CYP1A2, Cyp1a2 (gene 24297), sequence (P04799 whole entry, looked up): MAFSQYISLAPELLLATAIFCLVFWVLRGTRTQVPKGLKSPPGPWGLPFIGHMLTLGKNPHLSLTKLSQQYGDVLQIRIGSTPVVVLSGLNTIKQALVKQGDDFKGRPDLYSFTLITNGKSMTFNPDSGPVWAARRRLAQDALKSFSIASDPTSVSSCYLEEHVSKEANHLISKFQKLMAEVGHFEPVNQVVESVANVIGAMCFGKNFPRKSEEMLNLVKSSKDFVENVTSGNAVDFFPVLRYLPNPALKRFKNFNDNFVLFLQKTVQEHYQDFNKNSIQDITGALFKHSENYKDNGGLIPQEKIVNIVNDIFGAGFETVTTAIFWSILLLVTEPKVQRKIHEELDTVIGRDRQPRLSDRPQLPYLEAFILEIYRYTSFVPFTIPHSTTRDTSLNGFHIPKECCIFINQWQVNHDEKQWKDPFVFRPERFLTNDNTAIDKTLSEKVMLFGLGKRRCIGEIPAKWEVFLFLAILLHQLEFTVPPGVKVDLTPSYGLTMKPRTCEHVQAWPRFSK
rat CYP2C13, Cyp2c13 (gene 171521), sequence (P20814 whole entry, looked up): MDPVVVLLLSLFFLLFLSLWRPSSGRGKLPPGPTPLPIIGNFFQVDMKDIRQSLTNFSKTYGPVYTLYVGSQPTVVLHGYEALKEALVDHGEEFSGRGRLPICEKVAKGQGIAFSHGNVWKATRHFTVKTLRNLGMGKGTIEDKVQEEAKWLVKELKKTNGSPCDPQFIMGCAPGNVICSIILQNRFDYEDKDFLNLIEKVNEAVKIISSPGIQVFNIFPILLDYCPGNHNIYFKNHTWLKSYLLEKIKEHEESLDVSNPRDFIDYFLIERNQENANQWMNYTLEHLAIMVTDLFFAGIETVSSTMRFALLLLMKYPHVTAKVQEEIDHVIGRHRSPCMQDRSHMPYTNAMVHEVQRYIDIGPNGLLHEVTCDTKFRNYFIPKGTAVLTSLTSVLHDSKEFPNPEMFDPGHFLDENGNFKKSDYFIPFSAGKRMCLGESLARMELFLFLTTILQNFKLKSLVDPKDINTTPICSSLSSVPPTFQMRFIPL
rat CYP2C12, Cyp2c12 (gene 25011), sequence (P11510 whole entry, looked up): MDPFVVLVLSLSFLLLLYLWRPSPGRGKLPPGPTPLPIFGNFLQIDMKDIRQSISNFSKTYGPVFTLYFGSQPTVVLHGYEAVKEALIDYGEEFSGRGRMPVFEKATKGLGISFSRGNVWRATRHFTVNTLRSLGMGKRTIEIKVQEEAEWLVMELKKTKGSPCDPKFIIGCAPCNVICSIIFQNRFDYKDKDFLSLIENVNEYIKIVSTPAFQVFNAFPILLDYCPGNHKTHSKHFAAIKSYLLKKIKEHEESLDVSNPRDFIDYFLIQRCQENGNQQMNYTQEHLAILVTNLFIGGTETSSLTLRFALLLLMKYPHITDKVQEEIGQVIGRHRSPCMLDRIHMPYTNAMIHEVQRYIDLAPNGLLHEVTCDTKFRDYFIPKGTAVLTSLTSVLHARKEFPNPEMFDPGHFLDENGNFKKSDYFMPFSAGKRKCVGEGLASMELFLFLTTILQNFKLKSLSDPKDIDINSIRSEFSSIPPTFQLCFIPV

As a reminder, the AC50 is the concentration giving half of the maximal activity seen. Take `Cc1ccc(N=CN(C)C=Nc2ccc(C)cc2C)c(C)c1`: the AC50 in the assay with rat CYP3A1, gene 25642 is 4.8 µM (active).
For `Clc1nc(Cl)nc(Nc2ccccc2Cl)n1`, the result in the assay on rat CYP3A1, gene 25642 was inactive.
Consider `O=C1C2CC=CCC2C(=O)N1SC(Cl)(Cl)Cl` (stereo not drawn), for which the compound was classed as inactive in assay [1].
Turning to `Nc1cnn(-c2ccccc2)c(=O)c1Cl`, the AC50 is 2.37 µM (active) in assay [2] and 7.35 µM (active) with rat CYP3A1, gene 25642.
Turning to `Cc1c(COC(=O)[C@@H]2[C@H](/C=C(\Cl)C(F)(F)F)C2(C)C)cccc1-c1ccccc1`, the result in assay [3] was inactive.
For the compound `CCOc1cc(C(C)(C)C)ccc1C1COC(c2c(F)cccc2F)=N1` (stereo not drawn), the AC50 in [3] was 1.15 µM (active); in [4], 10 µM (active); in assay [5], 0.55 µM (active).
Consider `COc1cc(OC)nc(NC(=O)NS(=O)(=O)c2ncccc2OCC(F)(F)F)n1`, for which the AC50 in the assay on rat CYP3A1, gene 25642 is 5.87 µM (active).
For the compound `CCNP(=S)(OC)O/C(C)=C/C(=O)OC(C)C` (stereo not drawn), the AC50 was 6.86 µM (active) in assay [3]; 1.24 µM (active) in [4]; 10 µM (active) in assay [1]; 0.151 µM (active) in the assay on rat CYP2C6, gene 293989; 7.31 µM (active) in assay [6]; 5.41 µM (active) in assay [5]. For the same compound, the AC50 in the assay on rat CYP3A1, gene 25642 was 1.93 µM (active).
Consider `CCOP(=S)(OCC)Oc1nc(Cl)n(C(C)C)n1`, for which the AC50 was 0.837 µM (active) in the assay on rat CYP2C6, gene 293989; 5.76 µM (active) in assay [5]; 3.46 µM (active) in the assay on rat CYP3A1, gene 25642.
Consider `CC1(C)CCC(=Cc2ccc(Cl)cc2)C1(O)Cn1cncn1` (stereo not drawn), for which the AC50 in [7] was 1.11 µM (active); in [3], 0.299 µM (active); in [4], 0.384 µM (active); in the assay with rat CYP3A1, gene 25642 it was 0.0126 µM (active). Besides, the compound was classed as inactive in assay [5].
For `COC(=O)NC(=S)Nc1ccccc1NC(=S)NC(=O)OC`, in the assay on rat CYP3A1, gene 25642, the AC50 was 7.66 µM (active).
Take `CCN(CC)c1nc(C)cc(OP(=S)(OC)OC)n1`: in the assay with rat CYP2C6, gene 293989, the AC50 is 0.723 µM (active).
Take `COP(=S)(OC)Oc1ccc([N+](=O)[O-])c(C)c1`: the concentration at half-maximal activity (AC50) was 3.84 µM (active) in assay [7]; 0.392 µM (active) in assay [4]; 8.05 µM (active) in [1]; 0.177 µM (active) with rat CYP2C6, gene 293989; 10 µM (active) in [6]; 5.28 µM (active) in [5]. The AC50 with rat CYP3A1, gene 25642 was 8.22 µM (active). Moreover, the result in assay [8] was inactive.
For `CCNC(=O)NC(=O)C(C#N)=NOC`, the result in [5] was inactive.
On to `COC(=O)c1c(C(F)F)nc(C(F)(F)F)c(C2=NCCS2)c1CC(C)C`, for which the AC50 is 3.59 µM (active) in the assay on rat CYP2C6, gene 293989; 5.48 µM (active) in assay [2]; 2.32 µM (active) in the assay on rat CYP3A1, gene 25642.
Regarding `COC(=O)N(C(=O)N1CO[C@@]2(C(=O)OC)Cc3cc(Cl)ccc3C2=N1)c1ccc(OC(F)(F)F)cc1`, in [1], the AC50 was 0.332 µM (active).
With `CCC(C)n1c(=O)[nH]c(C)c(Br)c1=O` (stereo not drawn), the AC50 in assay [2] was 3.93 µM (active).
`CC(C)NC(=O)N1CC(=O)N(c2cc(Cl)cc(Cl)c2)C1=O`: the compound was called inactive in assay [8]. In addition, the AC50 is 2.38 µM (active) in the assay on rat CYP2C6, gene 293989 and 2.27 µM (active) in the assay on rat CYP3A1, gene 25642.
With `CC(C)(C)C(=O)C(Oc1ccc(Cl)cc1)n1cncn1` (stereo not drawn), the AC50 in assay [3] was 32 nM (active) and 40.6 nM (active); in [4], 4.29 µM (active); in assay [6] it was 0.246 µM (active); in assay [2], 6.43 µM (active); in assay [5], 5.33 µM (active) and 5.52 µM (active); in the assay with rat CYP3A1, gene 25642 it was 8.49 µM (active).
As to `CO/N=C(/C1=NOCCO1)c1ccccc1Oc1ncnc(Oc2ccccc2Cl)c1F`, the AC50 in assay [7] was 1.57 µM (active); in [4] it was 0.779 µM (active); in the assay with rat CYP2C6, gene 293989, 1.74 µM (active); with rat CYP3A1, gene 25642 it was 0.705 µM (active).
Take `CSC(=O)c1c(C(F)F)nc(C(F)(F)F)c(C(=O)SC)c1CC(C)C`: the AC50 in the assay with rat CYP2C6, gene 293989 was 2.99 µM (active).
As for `N#Cc1c[nH]cc1-c1cccc2c1OC(F)(F)O2`, in [8], the call was inactive.
`COCC(=O)N(c1c(C)cccc1C)C(C)C(=O)OC` (stereo not drawn): the AC50 with rat CYP3A1, gene 25642 is 4.46 µM (active).
On to `COP(=S)(OC)SCn1nnc2ccccc2c1=O`, for which the AC50 was 3.24 µM (active) in assay [7]; 5.47 µM (active) in assay [3]; 0.419 µM (active) in assay [4]; 0.634 µM (active) in the assay on rat CYP2C6, gene 293989; 3.03 µM (active) in [6]; 6.92 µM (active) in [2]. Besides, the AC50 is 7.04 µM (active) in assay [5] and 3.02 µM (active) with rat CYP3A1, gene 25642.
With `CCCN(CC)CC1COC2(CCC(C(C)(C)C)CC2)O1` (stereo not drawn), the compound was called inactive in assay [3]. Also, the AC50 in assay [5] was 6.05 µM (active) and 2.09 µM (active).
Consider `CC(C)C1(C)N=C(c2ncccc2C(=O)O)NC1=O` (stereo not drawn), for which the AC50 in [3] is 6.92 µM (active).
